Assay [1] in a line: hit retest on RPL19A-GFP reporter strain – cell-based, S. cerevisiae, flow cytometry, cherry picks, mother/daughter gates, confirmation (AID 2270;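 active = GFP response below 50% of the DMSO control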). Particulars: 3 h, at 10 µM, stronger effect = lower value, 100 = same GFP as DMSO wells.
Assay [2] is described as follows: yeast TOR pathway reporter LAP4-GFP change – cell-based, cherry picks, flow cytometry, mother/daughter gates, confirmation (AID 2271;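 active = GFP response above 150% of the DMSO control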;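 note: ratio of sample to DMSO plate mean so 100% equals DMSO level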). Conditions: S. cerevisiae LAP4-GFP strain, 3 h, at 10 µM, stronger effect = higher value. On the technique in general: A flow cytometer gives signals particle by particle.
Assay [3] can be described thus: TOR pathway CIT2 reporter hit retest – S. cerevisiae, GFP fusion, cherry picks, mother/daughter gates, confirmation (AID 2274;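 active = GFP response above 150% of the DMSO level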). Particulars: S. cerevisiae CIT2-GFP strain, flow cytometry, 3 h, at 10 µM, stronger effect = higher value.
Assay [4] in a line: rapamycin-like changes in RPL19A-GFP expression – cell-based, S. cerevisiae, multiplex flow cytometry, primary screen (AID 1862; in the data active = percent of DMSO control GFP below about 86%;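 note: lower values mimic rapamycin by blocking the RPL19A rise seen in DMSO cells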). Conditions: S. cerevisiae RPL19A-GFP strain, flow cytometry fluorescence, 3 h; at 10 µM; stronger effect = lower value.
Assay [5] in a line: TOR pathway RTG branch CIT2 reporter changes – S. cerevisiae, GFP fusion, multiplex flow cytometry, primary screen (AID 1870;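 active = percent response above a set limit, the screen-wide mean plus 3 SD, cut at about 130% in these data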;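 note: barcoded CIT2-GFP strain pooled with four other GFP strains with rapamycin as positive control; median GFP fluorescence per well over plate mean of DMSO wells so 100% = DMSO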). Particulars: S. cerevisiae CIT2-GFP expression, 3 h, at 10 µM, stronger effect = higher value.
A short description of assay [6]: TOR pathway LAP4-GFP level changes – S. cerevisiae, multiplex flow cytometry, primary screen (AID 1873;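 active = GFP signal, as percent of the solvent control, above the screen mean plus 3 SD, about 149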). Conditions: S. cerevisiae LAP4-GFP expression, 3 h, at 10 µM, stronger effect = higher value.
Assay [7] can be described thus: reduced mouse 2C T cell binding to pMHC/ICAM-1 vesicles – MLPCN validation set, flow cytometry, LFA-1/ICAM-1 modulator project, pilot screen (AID 2523;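 active = response below a set limit, under 55% cells CD8-positive and vesicle-bound, and CD8 cells' 90th-percentile brightness under 279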;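 for vesicle binding response: mean PE anti-B7-1 fluorescence of CD8+ cells relative to row control; 100% = QL9-loaded vesicles with DMSO vehicle in the same plate row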). Conditions: 2C mouse CD8+ T cells, at 7 µM, stronger effect = lower value; double positive events: measured here: CD8+/vesicle+ event percentage.
Assay [8] addresses Integrin beta-1 (Homo sapiens) + Integrin alpha-4 (Homo sapiens) (UniProt P13612+P05556). In words: alpha4beta1 integrin LIBS antibody binding reduction – U937 cells, HUTS-21 mAb, flow cytometry, validation set, VLA-4 allosteric modulator project, pilot screen (AID 2674;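 active = inhibition above 50%, about 3 SD of the validation set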;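 note: antibody binding induced by the VLA-4 ligand LDV present at three times its Kd; 0% = LDV ligand with antibody and no compound and 100% = antibody without LDV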). Conditions: HUTS-21 LIBS mAb binding, at 6.7 µM, stronger effect = higher value.
Assay [9] can be described thus: calorie-restriction mimetic ROS inhibitors, yeast – validation compound set, pilot screen (AID 2706;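 active = superoxide response below 65% of plate, a cut near 3 SD across the whole screen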;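 note: yeast exposed to compound for one week at 30 degrees C before staining; 100% = mean of all compound wells on the same plate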). Conditions: S. cerevisiae aging, superoxide DHE fluorescence; at 10 µM; stronger effect = lower value.
The target in assay [10] is Beta-adrenergic receptor kinase 1 (Homo sapiens) (UniProt P25098). In words: GRK2 binders displacing RNA aptamer, biochemical, validation, human GRK2, bead flow cytometry (AID 488806;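 active = aptamer binding inhibition above 30%, about 3 SD of noise from non-fluorescent compounds; inactive = inhibition at or below 30%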). Particulars: bead-bound GRK2, FAM-aptamer displacement, at 10 µM, stronger effect = higher value.
Assay [11] has as its target AP-2 complex subunit beta (Homo sapiens) (UniProt P63010). In words: beta-arrestin/AP2 interaction blockers – biochemical, validation set, GST-AP2 beads, flow cytometry, pilot screen (AID 504541;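 active = inhibition above 54%, about 3 SD of non-fluorescent compounds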;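 note: AP2 carries R879A mutation and is captured from E. coli lysate; bead-bound FITC arrestin peptide fluorescence measuring arrestin peptide binding to AP2; 0% = DMSO wells and 100% = excess unlabeled arrestin peptide control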). Conditions: FITC arrestin peptide, at 10 µM, stronger effect = higher value.
Assay [12] is described as follows: cytosolic pH regulators acting via V-ATPase – S. cerevisiae, pHLuorin, HTS validation (AID 504600; in the data active = response above about 15%;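 note: plate controls were DMSO for no effect and reference compound for full effect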). Conditions: V-ATPase proton transport, at 10 µM, stronger effect = higher value.
Assay [13] concerns anti-desmoglein-3 scFv antibody binding to human DSG3. In words: blockers of pathogenic pemphigus antibody–desmoglein-3 binding – biochemical, validation compound set, bead-based, flow cytometry, pilot screen (AID 588368;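 active = binding below the plate cutoff, the plate median minus 3 SD, with a reading above zero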;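 note: signal is the median channel fluorescence of bead-bound GFP antibody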). Conditions: Protein G beads, DSG3-Fc, scFv-GFP binding, at 10 µM, stronger effect = lower value.
A short description of assay [14]: Nile Red efflux blockade in pump-expressing yeast – validation compound set, multiplex, phenotypic, pilot screen (AID 588506;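 active = efflux inhibition above 0.42, the validation set average plus 4 SD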;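 note: Nile Red retained in cells so higher fluorescence means more efflux inhibition; 0 = negative control wells and 1 = enniatin B 25 µM full block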). Conditions: S. cerevisiae pump-expressing triplex, Nile Red efflux flow cytometry; at 10 µM; stronger effect = higher value.
Assay [15] addresses ATP-binding cassette sub-family B member 6 (Homo sapiens) (UniProt Q9NP58). In words: blockers of ABCB6-driven porphyrin uptake – K562-ABCB6 cells, flow cytometry, validation set, pilot screen (AID 588550;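 active = inhibition above the screen-wide mean plus 3 SD, about 51%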;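 note: 0% = DMSO wells and 100% = benzethonium chloride 70 µM positive control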). Particulars: K562-ABCB6 porphyrin accumulation, 1 h, at 10 µM, stronger effect = higher value.
The nature of assay [16]: AML differentiation inducers, ER-HoxA9 marrow cells – cell-based, GFP/MAC1 double positive, flow cytometry, validation set, primary screen (AID 588685;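 active = differentiation response of at least 50%, scaled between solvent and reference control, from cells with both markers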;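 note: compound exposure lasts four days before antibody staining and flow analysis; 0% = DMSO wells and 100% = 5 µM fulvestrant positive control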). Conditions: stronger effect = higher value.
Assay [17] in a line: TOR pathway GLN3 branch reporter MEP2-GFP changes – S. cerevisiae, multiplex flow cytometry, primary screen (AID 1867;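 active = GFP response, as percent of the DMSO control, above the screen-wide mean plus 3 SD, about 139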;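 note: median GFP channel fluorescence of barcode-gated MEP2-GFP cells measured by flow cytometry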). Conditions: S. cerevisiae MEP2-GFP strain, 3 h, at 10 µM, stronger effect = higher value.
Assay [18] has as its system Botulinum neurotoxin type F light chain protease (Clostridium botulinum). In words: Clostridium botulinum type F light chain protease inhibitors, microsphere substrate cleavage, validation (AID 588459). Conditions: multiplex microsphere protease substrate cleavage assay, flow cytometry; at 10 µM; stronger effect = higher value.
In assay [19] the target is Botulinum neurotoxin type A (Clostridium botulinum) (UniProt P0DPI0). In words: BoNT/A light chain protease inhibitors, biochemical, multiplex microsphere flow cytometry, validation set (AID 588460). Conditions: at 10 µM, stronger effect = higher value.
The target of assay [20] is Lethal factor (Bacillus anthracis) (UniProt P15917). In words: Bacillus anthracis lethal factor inhibition, microsphere flow cytometry protease assay, validation at 10 µM (AID 588461). Conditions: multiplex microsphere protease cleavage assay, stronger effect = higher value.
Where [21] appears, read: measured here: daughter cell gate.
The mark [22] stands for this setting: measured here: mother cell gate.
[23] abbreviates: measured here: daughter cell gate response.
Where [24] appears, read: measured here: mother cell gate response.

Results filed as inconclusive are left out. Calls of active or inactive are those of the source. Unless noted, the rule behind the calls is not given here.

AP-2 complex subunit beta (Homo sapiens), sequence (P63010 whole entry, looked up, one chain of several): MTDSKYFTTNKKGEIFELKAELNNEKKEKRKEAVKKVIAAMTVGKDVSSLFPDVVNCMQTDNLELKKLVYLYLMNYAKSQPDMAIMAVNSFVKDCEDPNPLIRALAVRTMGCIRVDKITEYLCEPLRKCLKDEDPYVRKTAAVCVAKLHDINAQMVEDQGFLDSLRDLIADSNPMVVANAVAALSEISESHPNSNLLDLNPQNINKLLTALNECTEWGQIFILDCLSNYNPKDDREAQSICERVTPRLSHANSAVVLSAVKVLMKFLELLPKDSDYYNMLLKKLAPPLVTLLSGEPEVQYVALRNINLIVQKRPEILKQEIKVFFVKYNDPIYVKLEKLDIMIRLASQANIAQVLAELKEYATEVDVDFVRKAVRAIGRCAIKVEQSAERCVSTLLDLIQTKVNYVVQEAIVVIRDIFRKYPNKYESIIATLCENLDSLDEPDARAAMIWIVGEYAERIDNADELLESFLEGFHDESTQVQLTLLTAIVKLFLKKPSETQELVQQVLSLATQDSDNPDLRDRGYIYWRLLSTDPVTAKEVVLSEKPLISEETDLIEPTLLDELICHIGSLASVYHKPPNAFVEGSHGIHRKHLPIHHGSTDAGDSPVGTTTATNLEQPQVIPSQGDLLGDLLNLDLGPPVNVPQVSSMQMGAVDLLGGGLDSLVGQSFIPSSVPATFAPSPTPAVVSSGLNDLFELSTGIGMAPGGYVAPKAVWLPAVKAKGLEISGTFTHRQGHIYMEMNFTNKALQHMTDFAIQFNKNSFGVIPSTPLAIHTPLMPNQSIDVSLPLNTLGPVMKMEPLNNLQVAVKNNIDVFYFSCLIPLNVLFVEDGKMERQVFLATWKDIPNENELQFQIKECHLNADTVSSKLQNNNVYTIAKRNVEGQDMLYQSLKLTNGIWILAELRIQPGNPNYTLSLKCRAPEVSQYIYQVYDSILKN
Integrin beta-1 (Homo sapiens) + Integrin alpha-4 (Homo sapiens), sequence (P05556 whole entry, looked up): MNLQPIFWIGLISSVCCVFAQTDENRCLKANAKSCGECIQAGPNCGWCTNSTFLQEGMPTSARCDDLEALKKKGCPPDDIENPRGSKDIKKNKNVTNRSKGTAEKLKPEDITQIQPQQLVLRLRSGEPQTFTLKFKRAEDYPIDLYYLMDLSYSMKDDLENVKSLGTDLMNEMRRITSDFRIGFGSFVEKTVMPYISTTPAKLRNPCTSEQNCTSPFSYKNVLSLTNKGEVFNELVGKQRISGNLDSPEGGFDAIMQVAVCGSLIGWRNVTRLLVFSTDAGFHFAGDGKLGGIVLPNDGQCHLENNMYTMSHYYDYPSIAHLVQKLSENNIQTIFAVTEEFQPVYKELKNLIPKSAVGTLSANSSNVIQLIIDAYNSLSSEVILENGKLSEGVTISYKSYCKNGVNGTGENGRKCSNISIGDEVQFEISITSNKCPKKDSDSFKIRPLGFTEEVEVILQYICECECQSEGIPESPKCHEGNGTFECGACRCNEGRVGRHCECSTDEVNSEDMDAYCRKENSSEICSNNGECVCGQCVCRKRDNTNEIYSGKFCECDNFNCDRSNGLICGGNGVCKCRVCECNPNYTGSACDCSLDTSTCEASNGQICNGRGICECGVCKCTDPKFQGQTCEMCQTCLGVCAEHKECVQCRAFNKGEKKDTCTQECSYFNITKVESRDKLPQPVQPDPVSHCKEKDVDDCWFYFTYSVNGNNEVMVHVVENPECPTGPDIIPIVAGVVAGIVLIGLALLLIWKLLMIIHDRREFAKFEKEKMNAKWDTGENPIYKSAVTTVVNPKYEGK
Integrin beta-1 (Homo sapiens) + Integrin alpha-4 (Homo sapiens), sequence (P13612 whole entry, looked up): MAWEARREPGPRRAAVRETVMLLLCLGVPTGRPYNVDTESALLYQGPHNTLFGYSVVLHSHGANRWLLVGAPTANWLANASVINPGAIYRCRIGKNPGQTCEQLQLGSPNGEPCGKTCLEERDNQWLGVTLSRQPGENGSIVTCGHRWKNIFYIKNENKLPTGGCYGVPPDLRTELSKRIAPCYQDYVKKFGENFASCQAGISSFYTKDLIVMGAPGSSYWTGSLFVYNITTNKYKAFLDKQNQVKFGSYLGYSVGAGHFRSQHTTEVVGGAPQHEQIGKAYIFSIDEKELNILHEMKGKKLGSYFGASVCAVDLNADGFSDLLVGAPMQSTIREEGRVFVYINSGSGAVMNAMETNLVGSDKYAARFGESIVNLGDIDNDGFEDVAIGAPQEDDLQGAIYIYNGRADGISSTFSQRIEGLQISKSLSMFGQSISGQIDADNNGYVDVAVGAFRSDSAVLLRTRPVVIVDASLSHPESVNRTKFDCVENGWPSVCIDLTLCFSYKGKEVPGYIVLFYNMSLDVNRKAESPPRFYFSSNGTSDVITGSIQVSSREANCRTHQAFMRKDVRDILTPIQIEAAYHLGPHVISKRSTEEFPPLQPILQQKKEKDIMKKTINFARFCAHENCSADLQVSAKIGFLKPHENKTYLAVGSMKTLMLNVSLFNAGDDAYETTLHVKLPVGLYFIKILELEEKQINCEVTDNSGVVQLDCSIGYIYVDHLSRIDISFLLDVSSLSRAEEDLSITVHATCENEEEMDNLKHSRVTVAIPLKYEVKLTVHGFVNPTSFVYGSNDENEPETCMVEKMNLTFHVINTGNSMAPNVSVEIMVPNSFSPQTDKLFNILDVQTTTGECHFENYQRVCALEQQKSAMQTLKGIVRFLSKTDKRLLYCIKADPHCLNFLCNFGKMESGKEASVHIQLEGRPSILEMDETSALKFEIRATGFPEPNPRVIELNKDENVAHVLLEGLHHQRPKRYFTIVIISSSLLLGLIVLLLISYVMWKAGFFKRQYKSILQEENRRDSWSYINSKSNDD
Beta-adrenergic receptor kinase 1 (Homo sapiens), sequence (P25098 whole entry, looked up): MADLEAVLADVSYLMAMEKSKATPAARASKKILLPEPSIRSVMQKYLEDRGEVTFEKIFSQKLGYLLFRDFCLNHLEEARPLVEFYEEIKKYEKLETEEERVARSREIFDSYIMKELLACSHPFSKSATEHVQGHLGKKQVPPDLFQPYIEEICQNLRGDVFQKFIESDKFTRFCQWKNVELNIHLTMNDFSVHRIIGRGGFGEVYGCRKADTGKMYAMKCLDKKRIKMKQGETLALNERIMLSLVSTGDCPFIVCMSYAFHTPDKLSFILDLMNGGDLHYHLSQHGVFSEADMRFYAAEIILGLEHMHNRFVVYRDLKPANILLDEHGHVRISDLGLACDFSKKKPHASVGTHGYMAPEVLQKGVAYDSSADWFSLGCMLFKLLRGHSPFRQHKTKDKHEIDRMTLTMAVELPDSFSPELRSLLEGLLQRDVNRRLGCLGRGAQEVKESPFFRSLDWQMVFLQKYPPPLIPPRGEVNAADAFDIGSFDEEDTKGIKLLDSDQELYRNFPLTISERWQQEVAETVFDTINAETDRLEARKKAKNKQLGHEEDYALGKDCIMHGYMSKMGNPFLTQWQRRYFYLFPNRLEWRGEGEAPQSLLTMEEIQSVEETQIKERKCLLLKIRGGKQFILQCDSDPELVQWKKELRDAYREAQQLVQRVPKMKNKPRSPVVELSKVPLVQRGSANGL
ATP-binding cassette sub-family B member 6 (Homo sapiens), sequence (Q9NP58 whole entry, looked up): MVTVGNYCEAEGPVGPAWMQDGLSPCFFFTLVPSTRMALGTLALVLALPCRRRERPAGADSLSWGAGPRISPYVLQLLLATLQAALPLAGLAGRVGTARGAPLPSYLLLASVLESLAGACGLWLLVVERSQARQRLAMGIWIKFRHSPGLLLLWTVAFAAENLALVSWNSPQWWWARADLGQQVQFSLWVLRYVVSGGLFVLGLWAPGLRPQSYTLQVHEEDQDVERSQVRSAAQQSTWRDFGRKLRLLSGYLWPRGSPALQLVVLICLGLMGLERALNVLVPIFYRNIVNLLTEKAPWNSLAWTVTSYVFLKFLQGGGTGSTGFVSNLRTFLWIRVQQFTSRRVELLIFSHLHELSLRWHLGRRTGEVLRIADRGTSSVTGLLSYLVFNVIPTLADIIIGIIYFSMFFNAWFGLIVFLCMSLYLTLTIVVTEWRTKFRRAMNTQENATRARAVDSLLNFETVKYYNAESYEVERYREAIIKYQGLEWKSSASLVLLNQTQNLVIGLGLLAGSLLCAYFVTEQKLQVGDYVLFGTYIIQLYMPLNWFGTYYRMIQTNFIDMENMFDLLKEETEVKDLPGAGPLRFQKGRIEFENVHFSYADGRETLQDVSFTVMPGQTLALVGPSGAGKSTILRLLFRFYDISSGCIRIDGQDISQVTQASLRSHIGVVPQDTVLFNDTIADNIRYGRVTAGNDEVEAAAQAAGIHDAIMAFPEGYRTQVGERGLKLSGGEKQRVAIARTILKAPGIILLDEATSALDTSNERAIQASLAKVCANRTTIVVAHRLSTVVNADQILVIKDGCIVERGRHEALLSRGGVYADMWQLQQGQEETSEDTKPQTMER

As to `O=C1NC(=O)C(=Cc2ccc(Sc3ccccc3)o2)C(=O)N1`, the GFP response vs DMSO was 103% (inactive) in [1], 93.1% in assay [1] (setting [21]) and 89.2% in assay [1] (setting [22]). For the same molecule, the GFP response relative to DMSO in assay [2] was 140% (inactive); in [2] (setting [23]) it was 107%; in assay [2] (setting [24]), 148%. For the same molecule, the values for the GFP response, % of DMSO in [3] and in [3] (setting [22]) were 91.2% (inactive) and 77.2%, respectively.
Usually inhibition stands for the drop in the measured response relative to a control, in per cent. Consider `CCOC(=O)c1cncn1C(C)c1ccccc1` (stereo unspecified), for which the percent of DMSO control GFP in [4] was 104% (inactive). Further, in [5], the percent response of DMSO control is 106% (inactive). Moreover, in assay [6], the GFP response vs DMSO is 80.2% (inactive). Further, the double positive events in assay [7] is 60%. Besides, the vesicle binding response in [7] was 404% (inactive). In addition, the inhibition in assay [8] was 7.85% (inactive); in [11], -10.9% (inactive); in assay [15], 12% (inactive). The superoxide response (% of plate) in assay [9] is 97% (inactive). Further, the aptamer binding inhibition in assay [10] is 4% (inactive). In addition, the response in assay [12] is 2.71% (inactive). Besides, in assay [13], the binding (% of control) was 101% (inactive). The efflux inhibition (fraction of control) in [14] was 0.27 (inactive). Besides, the differentiation response in assay [16] is 2.2% (inactive).
With `O=C1C=Cc2ccccc2C1=O`, in assay [4], the percent of DMSO control GFP was 102% (inactive). For the same molecule, the GFP response vs DMSO in assay [17] is 116% (inactive); in assay [6], 89.1% (inactive). For the same molecule, the percent response of DMSO control in assay [5] was 116% (inactive). The double positive events in assay [7] came out at 43.3%. Besides, in assay [7], the vesicle binding response was 71.6% (active). Besides, the inhibition in assay [8] was -65.3% (inactive); in assay [11], 8% (inactive); in assay [18], -1.2% (inactive); in [19], 1.7% (inactive); in [20] it was 1.9% (inactive); in assay [15] it was 7% (inactive). Further, in assay [9], the superoxide response (% of plate) is 129% (inactive). The aptamer binding inhibition in [10] was 2% (inactive). The response in assay [12] was 1.9% (inactive). In assay [13], the binding (% of control) was 109% (inactive). Also, the efflux inhibition (fraction of control) in assay [14] is -0.09 (inactive). The differentiation response in [16] is 5.73% (inactive).
With `O=c1[nH]c(=O)n(Cc2ccc(F)cc2)c(O)c1C=NCCN1CCCCC1`, the GFP response vs DMSO in assay [1] is 96.9% (inactive); in assay [1] (setting [21]) it was 97%; in assay [1] (setting [22]), 94.8%. In addition, the GFP response relative to DMSO in assay [2] is 95.3% (inactive); in assay [2] (setting [23]) it was 94.4%; in assay [2] (setting [24]), 94.4%. Also, the GFP response, % of DMSO in assay [3] is 95.8% (inactive); in assay [3] (setting [21]), 97.6%; in assay [3] (setting [22]), 94.9%.
Regarding `Cc1cc(C=C2C(=O)N(C)C(=S)N(C)C2=O)c(C)n1-c1ccncc1`, the values for the GFP response vs DMSO in assay [1], in [1] (setting [21]) and in assay [1] (setting [22]) were 92.8% (inactive), 91.1% and 88.6%, respectively. Also, the GFP response relative to DMSO in assay [2] was 114% (inactive); in assay [2] (setting [23]), 108%; in assay [2] (setting [24]) it was 117%. Moreover, the results for the GFP response, % of DMSO in [3], in [3] (setting [21]) and in [3] (setting [22]) were 69.1% (inactive), 70.3% and 64.4%, respectively.
As for `CCN1CC2(COC(=O)c3ccccc3N)CCC(OC)C34C5CC6C(OC)CC(O)(C5C6OC)C(O)(C(OC)C23)C14` (stereo unspecified), the percent of DMSO control GFP in [4] was 91.1% (inactive). The GFP response vs DMSO was 120% (inactive) in assay [17] and 86.4% (inactive) in assay [6]. The percent response of DMSO control in [5] was 96.6% (inactive). The double positive events in [7] was determined as 68.8%. Moreover, the vesicle binding response in assay [7] is 247% (inactive). The inhibition is 5.49% (inactive) in assay [8]; 4.65% (inactive) in [11]; 1.9% (inactive) in assay [18]; 0.1% (inactive) in assay [19]; -9.8% (inactive) in [20]; 8% (inactive) in assay [15]. Further, the superoxide response (% of plate) in [9] was 99.8% (inactive). In assay [10], the aptamer binding inhibition was 2% (inactive). Further, in assay [12], the response is 5.45% (inactive). Also, in assay [13], the binding (% of control) was 101% (inactive). The efflux inhibition (fraction of control) in assay [14] was -0.42 (inactive). The differentiation response in [16] was 9.83% (inactive).

For the origin of these results see PubChem BioAssay.
